Tests used:
Test in all cases: DAPPL (digital affinity profiling via proximity ligation, sequencing); 10 mM Tris-HCl pH 7.5, 50 mM NaCl, 1 mM DTT, 4% glycerol, room temperature, 30 min; GST-TFs on glutathione beads, 16-mer random dsDNA library, 0.1% formaldehyde crosslink after washing; high values mean tight binding
[1] = molecular target: T1, FEV (Homo sapiens, UniProt Q99581 1-238); details: protein: recombinant; tags: N-terminal GST; dsDNA, one strand shown
T1 sequence: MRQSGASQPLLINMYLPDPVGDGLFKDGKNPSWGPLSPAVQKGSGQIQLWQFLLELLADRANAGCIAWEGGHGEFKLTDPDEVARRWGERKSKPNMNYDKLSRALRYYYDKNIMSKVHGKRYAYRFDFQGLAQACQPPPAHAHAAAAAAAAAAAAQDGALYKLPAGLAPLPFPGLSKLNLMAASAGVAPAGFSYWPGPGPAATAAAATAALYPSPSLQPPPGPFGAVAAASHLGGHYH
Outline: (§1)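 Pools were built from human transcription factors expressed in yeast as GST fusions, captured on glutathione beads and DNA-barcoded, along with a tag-only sample. Incubation with 200 nmole of a 16-mer random double-stranded DNA library lasted 30 min at room temperature in Tris/NaCl/DTT/glycerol buffer, and was followed by washing, 0.1% formaldehyde crosslinking, proximity ligation, PCR amplification and Illumina NextSeq500 sequencing. Binding signal is the quotient of each hexamer's read frequency for a factor and its frequency for the tag-only sample.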

[2] = molecular target: ETV5 (Homo sapiens, UniProt P41161 1-510); details: protein: recombinant; tags: N-terminal GST; dsDNA, one strand shown
Chain of ETV5 (P41161 whole entry): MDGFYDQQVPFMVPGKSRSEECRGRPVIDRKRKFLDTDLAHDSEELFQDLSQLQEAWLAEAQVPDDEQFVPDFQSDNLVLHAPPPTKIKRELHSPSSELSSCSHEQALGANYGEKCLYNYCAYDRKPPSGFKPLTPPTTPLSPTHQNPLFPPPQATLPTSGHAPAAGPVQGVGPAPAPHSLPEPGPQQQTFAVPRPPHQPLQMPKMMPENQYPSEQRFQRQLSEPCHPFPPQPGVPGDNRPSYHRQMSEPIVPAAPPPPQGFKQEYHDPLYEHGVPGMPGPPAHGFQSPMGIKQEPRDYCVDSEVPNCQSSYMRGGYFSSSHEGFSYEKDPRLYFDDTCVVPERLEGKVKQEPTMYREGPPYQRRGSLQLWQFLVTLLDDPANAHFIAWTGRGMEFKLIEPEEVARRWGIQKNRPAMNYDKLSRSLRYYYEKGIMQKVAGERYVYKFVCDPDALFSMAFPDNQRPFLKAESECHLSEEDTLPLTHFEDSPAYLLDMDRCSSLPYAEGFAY
Outline: as §1

[3] = molecular target: HSF1 (Homo sapiens, UniProt Q00613 1-529); details: protein: recombinant; tags: N-terminal GST; chain copies: 3; dsDNA, one strand shown
Chain of HSF1 (Q00613 whole entry): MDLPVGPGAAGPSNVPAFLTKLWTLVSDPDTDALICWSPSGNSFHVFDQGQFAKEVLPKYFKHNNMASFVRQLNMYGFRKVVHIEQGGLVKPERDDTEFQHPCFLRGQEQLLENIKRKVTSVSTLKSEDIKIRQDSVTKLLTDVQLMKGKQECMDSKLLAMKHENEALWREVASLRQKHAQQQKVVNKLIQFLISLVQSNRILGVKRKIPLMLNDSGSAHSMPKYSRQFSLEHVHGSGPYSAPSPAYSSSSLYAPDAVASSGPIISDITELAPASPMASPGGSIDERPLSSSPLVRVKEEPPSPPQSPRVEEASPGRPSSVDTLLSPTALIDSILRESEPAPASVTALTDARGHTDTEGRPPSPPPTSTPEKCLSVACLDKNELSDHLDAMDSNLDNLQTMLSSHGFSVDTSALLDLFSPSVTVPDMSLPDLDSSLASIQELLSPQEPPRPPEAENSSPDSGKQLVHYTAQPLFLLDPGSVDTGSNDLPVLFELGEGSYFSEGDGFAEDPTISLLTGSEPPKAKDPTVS
Outline: as §1

[4] = molecular target: T2, SPIC (Homo sapiens, UniProt Q8N5J4 1-248); details: protein: recombinant; tags: N-terminal GST; dsDNA, one strand shown
T2 sequence: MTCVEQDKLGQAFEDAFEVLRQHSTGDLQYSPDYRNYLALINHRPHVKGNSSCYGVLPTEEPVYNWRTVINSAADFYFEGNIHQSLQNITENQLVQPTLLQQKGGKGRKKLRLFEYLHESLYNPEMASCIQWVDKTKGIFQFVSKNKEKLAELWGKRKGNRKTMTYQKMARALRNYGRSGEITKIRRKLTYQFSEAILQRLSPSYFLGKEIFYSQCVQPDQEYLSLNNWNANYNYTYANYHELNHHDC
Outline: as §1

[5] = molecular target: ELF4 (Homo sapiens, UniProt Q99607 1-663); details: protein: recombinant; tags: N-terminal GST; dsDNA, one strand shown
Chain of ELF4 (Q99607 whole entry): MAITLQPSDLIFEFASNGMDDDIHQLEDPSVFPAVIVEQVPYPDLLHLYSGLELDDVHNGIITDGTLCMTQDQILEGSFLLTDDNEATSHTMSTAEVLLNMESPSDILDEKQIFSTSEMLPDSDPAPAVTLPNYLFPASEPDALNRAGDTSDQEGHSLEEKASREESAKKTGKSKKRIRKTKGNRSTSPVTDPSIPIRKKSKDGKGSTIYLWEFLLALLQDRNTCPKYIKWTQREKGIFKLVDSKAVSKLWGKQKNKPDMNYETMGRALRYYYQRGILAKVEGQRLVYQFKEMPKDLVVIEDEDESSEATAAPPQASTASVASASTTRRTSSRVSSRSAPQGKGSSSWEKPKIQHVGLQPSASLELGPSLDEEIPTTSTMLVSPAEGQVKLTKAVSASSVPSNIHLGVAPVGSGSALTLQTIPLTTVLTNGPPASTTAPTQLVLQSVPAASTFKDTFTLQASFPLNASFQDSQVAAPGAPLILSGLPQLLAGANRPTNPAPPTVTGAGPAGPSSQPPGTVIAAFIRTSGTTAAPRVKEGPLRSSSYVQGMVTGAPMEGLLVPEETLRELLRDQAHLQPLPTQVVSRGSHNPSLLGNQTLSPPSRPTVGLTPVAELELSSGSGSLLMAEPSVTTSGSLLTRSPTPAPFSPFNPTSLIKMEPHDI
Outline: as §1

[6] = molecular target: T3, ELK4 (Homo sapiens, UniProt P28324-2 1-405); details: protein: recombinant; tags: N-terminal GST; dsDNA, one strand shown
T3 sequence: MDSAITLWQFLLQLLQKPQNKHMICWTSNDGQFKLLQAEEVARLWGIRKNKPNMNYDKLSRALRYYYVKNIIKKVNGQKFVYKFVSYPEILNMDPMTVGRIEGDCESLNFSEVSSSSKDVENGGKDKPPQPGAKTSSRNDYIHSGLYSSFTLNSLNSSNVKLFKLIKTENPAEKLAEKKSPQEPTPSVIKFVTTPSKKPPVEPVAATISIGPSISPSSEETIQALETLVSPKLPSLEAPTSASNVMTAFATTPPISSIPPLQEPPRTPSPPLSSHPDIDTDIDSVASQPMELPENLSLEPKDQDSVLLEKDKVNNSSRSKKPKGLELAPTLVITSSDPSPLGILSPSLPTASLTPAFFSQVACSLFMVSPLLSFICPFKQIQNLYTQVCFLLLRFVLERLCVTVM
Outline: as §1

[7] = molecular target: T4, ETV2 (Homo sapiens, UniProt O00321 1-342); details: protein: recombinant; tags: N-terminal GST; dsDNA, one strand shown
T4 sequence: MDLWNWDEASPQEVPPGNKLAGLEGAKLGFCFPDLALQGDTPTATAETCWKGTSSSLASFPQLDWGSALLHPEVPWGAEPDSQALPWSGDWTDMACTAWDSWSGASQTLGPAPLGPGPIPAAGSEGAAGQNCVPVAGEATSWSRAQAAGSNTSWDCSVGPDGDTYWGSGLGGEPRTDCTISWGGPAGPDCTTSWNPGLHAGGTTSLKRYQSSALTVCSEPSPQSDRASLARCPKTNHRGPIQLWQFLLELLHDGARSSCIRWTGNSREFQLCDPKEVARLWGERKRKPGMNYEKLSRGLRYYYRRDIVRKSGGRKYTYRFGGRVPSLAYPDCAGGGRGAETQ
Outline: as §1

[8] = molecular target: T5, ELF3 (Homo sapiens, UniProt P78545 1-371); details: protein: recombinant; tags: N-terminal GST; dsDNA, one strand shown
T5 sequence: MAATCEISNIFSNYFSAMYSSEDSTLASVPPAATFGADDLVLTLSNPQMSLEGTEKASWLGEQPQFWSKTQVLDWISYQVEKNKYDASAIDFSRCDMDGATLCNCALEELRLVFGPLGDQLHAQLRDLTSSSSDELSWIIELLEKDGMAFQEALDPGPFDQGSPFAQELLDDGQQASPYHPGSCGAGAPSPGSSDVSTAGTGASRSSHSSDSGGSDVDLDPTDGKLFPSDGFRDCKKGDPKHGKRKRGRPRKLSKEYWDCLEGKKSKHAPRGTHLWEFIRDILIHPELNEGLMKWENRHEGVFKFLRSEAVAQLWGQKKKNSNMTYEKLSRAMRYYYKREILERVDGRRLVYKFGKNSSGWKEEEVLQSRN
Outline: as §1

[9] = molecular target: CRX (Homo sapiens, UniProt O43186 1-299); details: protein: recombinant; tags: N-terminal GST; dsDNA, one strand shown
Chain of CRX (O43186 whole entry): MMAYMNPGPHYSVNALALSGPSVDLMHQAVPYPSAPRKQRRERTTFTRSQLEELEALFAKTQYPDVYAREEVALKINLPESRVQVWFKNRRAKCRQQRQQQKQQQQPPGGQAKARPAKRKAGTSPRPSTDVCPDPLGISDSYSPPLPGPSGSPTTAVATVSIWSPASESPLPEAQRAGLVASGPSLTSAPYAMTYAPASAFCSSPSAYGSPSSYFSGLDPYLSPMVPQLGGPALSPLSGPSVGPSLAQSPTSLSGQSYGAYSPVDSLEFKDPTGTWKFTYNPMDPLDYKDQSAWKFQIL
Outline: as §1

[10] = molecular target: ETV1 (Homo sapiens, UniProt P50549 1-477); details: protein: recombinant; tags: N-terminal GST; dsDNA, one strand shown
Chain of ETV1 (P50549 whole entry): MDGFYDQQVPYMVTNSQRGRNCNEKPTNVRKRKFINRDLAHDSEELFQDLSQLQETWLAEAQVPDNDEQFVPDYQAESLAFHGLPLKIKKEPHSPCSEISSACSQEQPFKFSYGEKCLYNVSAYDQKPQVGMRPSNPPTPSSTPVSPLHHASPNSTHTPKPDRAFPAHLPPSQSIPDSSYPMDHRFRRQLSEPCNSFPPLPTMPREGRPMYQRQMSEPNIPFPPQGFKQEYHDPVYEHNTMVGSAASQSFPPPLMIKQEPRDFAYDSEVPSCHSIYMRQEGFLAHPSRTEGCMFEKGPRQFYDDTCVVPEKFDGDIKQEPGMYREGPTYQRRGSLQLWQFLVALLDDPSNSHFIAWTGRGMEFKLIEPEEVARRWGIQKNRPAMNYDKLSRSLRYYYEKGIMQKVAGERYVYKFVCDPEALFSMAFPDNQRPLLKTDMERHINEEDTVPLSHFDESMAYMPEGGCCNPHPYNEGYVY
Outline: as §1

**Q.** How did the binding signal [1] turn out when GACTCT was run?
**A.** 1.32 fold enrichment (6-mer frequency, TF over GST control)

**Q.** What about the binding signal [2] of the same sequence?
**A.** 1.26 fold enrichment (6-mer frequency, TF over GST control)

**Q.** And the binding signal [3]?
**A.** 1.26 fold enrichment (6-mer frequency, TF over GST control)

**Q.** What about the binding signal [4] of the same sequence?
**A.** 1.55 fold enrichment (6-mer frequency, TF over GST control)

**Q.** And the binding signal [5]?
**A.** 1.29 fold enrichment (6-mer frequency, TF over GST control)

**Q.** And the binding signal [6]?
**A.** 1.28 fold enrichment (6-mer frequency, TF over GST control)

**Q.** And the binding signal [7]?
**A.** 1.26 fold enrichment (6-mer frequency, TF over GST control)

**Q.** And the binding signal [8]?
**A.** 1.28 fold enrichment (6-mer frequency, TF over GST control)

**Q.** What about the binding signal [9] of the same sequence?
**A.** 1.13 fold enrichment (6-mer frequency, TF over GST control)

**Q.** What about the binding signal [10] of the same sequence?
**A.** 1.32 fold enrichment (6-mer frequency, TF over GST control)

Source: publication PMC7862700, “An all-to-all approach to the identification of sequence-specific readers for epigenetic DNA modifications on cytosine”
